# Laboratory results reported in PubChem BioAssay AID463173 (ICCB-Longwood Screening Facility, Harvard Medical School, 2010).
# Among all 52,000 compounds or so, about 1,700 (3.3%) were called active. Cut-off read from the data, not from the text of the source: active = survival mostly below about 52% (no sharp cut-off); inactive = mostly above about 56%. What follows is part of a selection rich in actives, with near analogues and random picks from the rest.
# System: Wild type
# Test: S. aureus survival, RN4220 and DeltatarO strains – OD600, teichoic acid synthesis inhibitors, primary screen (AID 463173)
# Conditions: S. aureus RN4220 wild type/DeltatarO growth, OD600, 18 h, stronger effect = lower value, screened at 18.75 µg/mL (by protocol)
row,SMILES,survival
1,O=C(NCCn1cc(SCc2ccc(C(F)(F)F)cc2)c2ccccc21)c1ccccc1F,35% (inactive)
2,CC(=O)Nc1ccc(S(=O)(=O)N2CCC(Oc3ccc(-n4cnnn4)cc3)CC2)cc1,118% (inactive)
3,Cc1ccc(C)c(NC(=O)CSc2nc3c([nH]c4ccccc43)c(=O)n2-c2ccc(F)cc2)c1,0% (active)
4,COc1cccc(-c2noc(COc3cccc(C)c3C)n2)c1,85% (inactive)
5,Cc1ccc2nc(N(CCCN(C)C)C(=O)c3ccc(Br)s3)sc2c1,90% (inactive)
6,Cc1nc2ccn(Cc3cccs3)c(=O)c2cc1C(=O)NCc1ccccc1,73% (inactive)
7,COc1cccc(C(=O)Nc2nc(-c3nnn(-c4ccccc4C(F)(F)F)c3C)ns2)c1,76% (inactive)
8,CCOc1ccc(CCNC(=O)CSCc2nc(-c3cccc(C)c3)oc2C)cc1OCC,80% (inactive)
9,Cc1cn2c(=O)cc(COC(=O)c3cccc(NC(=O)COc4ccccc4Cl)c3)nc2s1,124% (inactive)
10,Cc1ccc(NC(=O)N2CCC(CN3CCC(C)CC3)CC2)cc1F,82% (inactive)
11,COC(=O)Cn1c(C(O)c2ccccc2)nc2ccccc21 (stereo not drawn),97% (inactive)
12,O=C(Nc1ccc(N2CCC(N3CCCCC3)CC2)c(C(=O)O)c1)c1ccc(Br)cc1,75% (inactive)
13,Cn1cc(-c2cc3n(n2)CCC(=O)N3CCCC(=O)NCc2ccccc2)c2ccccc21,76% (inactive)
14,Cc1cc(C)c2sc(N3CCN(C(=O)c4ccc(N(C)C)cc4)CC3)nc2c1,136% (inactive)
15,COc1ccc(CNS(=O)(=O)c2ccc(C(=O)N(C)C)s2)cc1,87% (inactive)
16,CCOCCCN(Cc1ccco1)C(=O)c1cc2c(=O)[nH]c3ccc(C)cc3c2s1,127% (inactive)
17,O=C(COc1ccccc1)Nc1ccc2nc(SCCOc3ccccc3)sc2c1,94% (inactive)
18,CCCOc1cccc(NC(=O)c2c(-c3ccccc3Cl)noc2C)c1,71% (inactive)
19,CC(C)C(c1nnnn1Cc1ccccc1)N1CCCc2ccccc21 (stereo not drawn),122% (inactive)
20,Cc1ccc(CN2CCC(CNc3ncnc4onc(-c5ccc(F)cc5)c34)CC2)cc1,-4% (active)

row,SMILES,survival
1,CC(C)(C)OC(=O)N1CCC(c2c(C(=O)NCCN3CCOCC3)cnn2-c2ccc(F)cc2)CC1,89% (inactive)
2,CC1Cc2cc(S(=O)(=O)CCC(=O)NCc3ccccc3Cl)ccc2N1C(=O)C1CC1 (stereo not drawn),72% (inactive)
3,Cc1ccc(C)c(NC(=O)N2CCC(CN3CCOCC3)CC2)c1,135% (inactive)
4,COc1cc(OC)c(NC(=O)c2c(C)oc3ncn(C)c(=O)c23)cc1Cl,88% (inactive)
5,O=S(=O)(NCc1ccc(F)cc1)c1ccc2[nH]c3c(c2c1)CCCC3,-3% (active)
6,CCOC(=O)c1c(-c2ccc(OC)cc2)oc2ccc(OCc3ccc(F)cc3F)cc12,42% (inactive)
7,COc1ccc(-c2nnn(CC(=O)Nc3sc4c(c3C#N)CCCC4)n2)cc1,109% (inactive)
8,COc1ccc(S(=O)(=O)N(Cc2ccccc2)Cc2nc3ccccc3c(=O)[nH]2)cc1,113% (inactive)
9,CCCCc1ccc(NC(=O)CSc2nc3ccccc3nc2N2CCCCC2)cc1,41% (inactive)
10,Cc1ccc(Cl)c2c1N[C@@H](c1ccc(C(=O)O)cc1)[C@H]1CC=C[C@@H]21,10% (active)
11,Cc1ccc(CN2CCCN(Cc3c(C)cc(C)cc3C)S2(=O)=O)cc1,63% (inactive)
12,CCOC(=O)c1cc(S(=O)(=O)Nc2cc(F)ccc2C)[nH]n1,75% (inactive)
13,Cc1ccc(Cl)cc1N1CCN(CCCNC(=O)c2ccc3nc(N4CCCCC4)sc3c2)CC1,45% (inactive)
14,Cc1ccc(NC(=O)/C=C/c2ccccc2Cl)cc1Cl,97% (inactive)
15,Cc1cccc(Nc2nnc(-c3ccc(C)c(S(=O)(=O)N4CCN(C)CC4)c3)c3ccccc23)c1,147% (inactive)
16,COc1ccc(OCc2nc3ccccc3n2C(C)c2ccccc2)cc1 (stereo not drawn),-2% (active)
17,COCCn1c(Cc2ccccc2)nnc1SCC(=O)N(C)C,100% (inactive)
18,COc1ccc(N2CC(NC(=O)CCCc3ccccc3)CC2=O)cc1 (stereo not drawn),0% (active)
19,Cc1ccc(NC(=O)C(Cc2c[nH]c3ccccc23)NC(=O)OCC(C)C)cc1 (stereo not drawn),54% (inactive)
20,Cc1cc(C(=O)N2CCN(c3cccc(C)c3C)CC2)c2c(C)nn(-c3ccccc3)c2n1,121% (inactive)

row,SMILES,survival
1,Cc1ccc(NC(=O)C(Cc2ccccc2)n2cccc2)cc1 (stereo not drawn),96% (inactive)
2,CCOC(=O)c1nc(N2CCN(c3ccc(F)cc3)CC2)c2c(C)noc2n1,14% (active)
3,Cc1ccc2cccc(NC(=O)COc3cc(C)c(Cl)c(C)c3)c2n1,82% (inactive)
4,CCc1cccc(NC(=O)CSc2ncc3c(n2)-c2ccccc2N(Cc2ccccc2C)S3(=O)=O)c1,0% (active)
5,CC(=O)c1cc2c(cc1N/C(=N/S(=O)(=O)c1ccc(Cl)cc1)c1ccc(F)cc1)OCO2,80% (inactive)
6,Cc1cccc(-c2nc(S(=O)(=O)c3ccc(Cl)cc3)c(N3CCCCCC3)o2)c1,41% (inactive)
7,Cc1cccc(C(=O)Nc2ccc(-c3nc4cc(C(C)C)ccc4o3)cc2)c1,47% (inactive)
8,Cc1ccc(CNC(=O)CN2N=C(c3ccc(C)cc3)CCC2=O)cc1,80% (inactive)
9,CCCCn1cnc2cc(NCc3ccc(OCC)cc3)ccc21,4% (active)
10,Cc1ccc(CCNC(=O)c2ccc(CSCc3ccccc3C)o2)cc1,0% (active)
11,COc1ccc(N2CC(NC(=O)/C=C\c3ccccc3)CC2=O)cc1 (stereo not drawn),101% (inactive)
12,CCN(CC)C(=O)c1sc2c(c1C)c(=O)n(-c1ccc(Cl)c(Cl)c1)c(=O)n2Cc1cc(=O)n2c(C)cccc2n1,0% (active)
13,CNC(=O)C1CCN(S(=O)(=O)c2ccccc2)CC1,109% (inactive)
14,Cc1ccc(C(=O)N2CCn3c4c(c5cc(C)ccc53)CCCC42)cc1 (stereo not drawn),-10% (active)
15,Cc1ccccc1Cn1c(CN2CCC(C(=O)NCCc3ccccc3)CC2)cc2ccccc21,110% (inactive)
16,CCCCn1nc(NC(=O)c2cccc(Cl)c2)c2cc3ccccc3nc21,86% (inactive)
17,COc1ccccc1CN1C(=O)C(=O)c2cccc(C)c21,107% (inactive)
18,Cc1cc2c(cc1S(=O)(=O)N(C)CC(=O)Nc1cccc(C#N)c1)OCC(=O)N2,-4% (active)
